# Laboratory results: the supplement of paper PMC9694430
# Values joined by “and” are separate entries in the source; they are usually repeats but may differ in a detail not shown here. Equal entries are not always repeated. Structures can show the parent of a compound that is named as a salt.
# How the values were obtained:
# Test in all cases: thermal shift delta Tm vs DMSO control; higher = stronger stabilization (binding)
# Settings in all cases: 12.5 µM; protein concentration 2 µM
# LOC_OS02G45750-cb003 = test system: LOC_OS02G45750-cb003
# Summary of the method: (§1)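 Rice kinase domain constructs were expressed in E. coli, purified, and tested by differential scanning fluorimetry with compound added in DMSO. Each well of a 96-well plate held 19.5 μl of 2 μM kinase in 100 mM potassium phosphate pH 7.5, 150 mM NaCl, 10% glycerol and 5 × SYPRO Orange, and fluorescence was read from 25°C to 95°C at 0.05°C/s. The melting temperature shift is the mean of triplicates, taken against protein with DMSO alone after Boltzmann fitting.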
# LOC_OS02G54510-cb004 = test system: LOC_OS02G54510-cb004
# Summary of the method: as §1
# LOC_OS03G04050-cb001 = test system: LOC_OS03G04050-cb001
# Summary of the method: as §1
# LOC_OS03G12390-cb001 = test system: LOC_OS03G12390-cb001
# Summary of the method: as §1
# LOC_OS03G27990-cb004 = test system: LOC_OS03G27990-cb004
# Summary of the method: as §1
# LOC_OS03G50450-cb001 = test system: LOC_OS03G50450-cb001
# Summary of the method: as §1
# LOC_OS03G50810-cb003 = test system: LOC_OS03G50810-cb003
# Summary of the method: as §1
# LOC_OS04G35114-cb001 = test system: LOC_OS04G35114-cb001
# Summary of the method: as §1
# LOC_OS04G38480-cb003 = test system: T1, LOC_OS04G38480-cb003
# T1 sequence (whole entry): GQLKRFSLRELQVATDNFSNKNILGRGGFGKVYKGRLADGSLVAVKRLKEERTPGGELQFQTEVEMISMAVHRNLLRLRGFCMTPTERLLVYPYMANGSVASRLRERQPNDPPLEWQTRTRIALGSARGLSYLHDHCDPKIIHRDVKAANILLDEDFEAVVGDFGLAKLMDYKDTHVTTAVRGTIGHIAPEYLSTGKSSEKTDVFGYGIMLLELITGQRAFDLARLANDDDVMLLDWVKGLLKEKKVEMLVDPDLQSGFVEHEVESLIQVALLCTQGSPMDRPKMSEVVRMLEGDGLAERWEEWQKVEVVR
# Summary of the method: as §1
# LOC_OS04G41100-cb001 = test system: T2, LOC_OS04G41100-cb001
# T2 sequence (whole entry): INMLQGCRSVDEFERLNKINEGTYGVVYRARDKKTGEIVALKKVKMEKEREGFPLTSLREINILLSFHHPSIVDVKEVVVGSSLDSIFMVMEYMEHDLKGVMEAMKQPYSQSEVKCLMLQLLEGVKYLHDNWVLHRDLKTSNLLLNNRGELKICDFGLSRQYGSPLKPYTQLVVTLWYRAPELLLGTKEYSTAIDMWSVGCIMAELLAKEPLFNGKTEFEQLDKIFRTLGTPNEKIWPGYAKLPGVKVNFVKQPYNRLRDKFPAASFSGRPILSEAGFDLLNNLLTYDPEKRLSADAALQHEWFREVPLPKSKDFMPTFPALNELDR
# Summary of the method: as §1
# LOC_OS04G57630-cb004 = test system: LOC_OS04G57630-cb004
# Summary of the method: as §1
# LOC_OS05G07850-cb002 = test system: LOC_OS05G07850-cb002
# Summary of the method: as §1
# LOC_OS05G16824-cb004 = test system: LOC_OS05G16824-cb004
# Summary of the method: as §1
# LOC_OS05G28520-cb001 = test system: LOC_OS05G28520-cb001
# Summary of the method: as §1
# LOC_OS05G30820-cb001 = test system: LOC_OS05G30820-cb001
# Summary of the method: as §1
# LOC_OS05G43570-cb004 = test system: LOC_OS05G43570-cb004
# Summary of the method: as §1
# LOC_OS06G16330-cb003 = test system: LOC_OS06G16330-cb003
# Summary of the method: as §1
# LOC_OS06G22820-cb001 = test system: T3, LOC_OS06G22820-cb001
# T3 sequence (whole entry): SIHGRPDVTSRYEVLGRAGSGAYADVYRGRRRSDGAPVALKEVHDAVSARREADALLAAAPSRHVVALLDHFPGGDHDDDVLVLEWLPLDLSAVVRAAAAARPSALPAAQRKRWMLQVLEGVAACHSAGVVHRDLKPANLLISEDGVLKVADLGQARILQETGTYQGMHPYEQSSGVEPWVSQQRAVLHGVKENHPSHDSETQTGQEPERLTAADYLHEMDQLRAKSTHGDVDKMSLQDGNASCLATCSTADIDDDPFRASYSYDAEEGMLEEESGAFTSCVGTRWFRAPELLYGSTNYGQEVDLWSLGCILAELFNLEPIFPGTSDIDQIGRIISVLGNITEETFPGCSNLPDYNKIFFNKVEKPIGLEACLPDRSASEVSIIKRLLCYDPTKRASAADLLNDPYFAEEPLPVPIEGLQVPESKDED
# Summary of the method: as §1
# LOC_OS07G06570-cb004 = test system: LOC_OS07G06570-cb004
# Summary of the method: as §1
# LOC_OS07G07230-cb001 = test system: LOC_OS07G07230-cb001
# Summary of the method: as §1
# LOC_OS06G16330-cb003, sequence (as listed by the source): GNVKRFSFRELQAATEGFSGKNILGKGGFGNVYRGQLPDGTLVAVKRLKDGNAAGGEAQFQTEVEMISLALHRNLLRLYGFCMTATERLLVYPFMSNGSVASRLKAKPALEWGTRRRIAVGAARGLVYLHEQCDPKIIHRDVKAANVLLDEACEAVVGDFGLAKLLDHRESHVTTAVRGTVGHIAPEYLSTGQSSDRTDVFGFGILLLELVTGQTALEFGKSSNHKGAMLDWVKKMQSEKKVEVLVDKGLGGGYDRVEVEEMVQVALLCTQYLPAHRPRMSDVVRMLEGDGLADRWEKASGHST
SMILES,thermal shift delta Tm (LOC_OS02G45750-cb003),thermal shift delta Tm (LOC_OS02G54510-cb004),thermal shift delta Tm (LOC_OS03G04050-cb001),thermal shift delta Tm (LOC_OS03G12390-cb001),thermal shift delta Tm (LOC_OS03G27990-cb004),thermal shift delta Tm (LOC_OS03G50450-cb001),thermal shift delta Tm (LOC_OS03G50810-cb003),thermal shift delta Tm (LOC_OS04G35114-cb001),thermal shift delta Tm (LOC_OS04G38480-cb003),thermal shift delta Tm (LOC_OS04G41100-cb001),thermal shift delta Tm (LOC_OS04G57630-cb004),thermal shift delta Tm (LOC_OS05G07850-cb002),thermal shift delta Tm (LOC_OS05G16824-cb004),thermal shift delta Tm (LOC_OS05G28520-cb001),thermal shift delta Tm (LOC_OS05G30820-cb001),thermal shift delta Tm (LOC_OS05G43570-cb004),thermal shift delta Tm (LOC_OS06G16330-cb003),thermal shift delta Tm (LOC_OS06G22820-cb001),thermal shift delta Tm (LOC_OS07G06570-cb004),thermal shift delta Tm (LOC_OS07G07230-cb001)
Cc1nc(Nc2cnn(C3CCNCC3)c2)nc2c1N(C)C(=O)c1cc3ccccc3cc1N2C,2.86 °C,-0.12 °C,0.18 °C,1.89 °C,0.13 °C,0.69 °C,0.96 °C,1.48 °C,1.64 °C,0.38 °C,0.88 °C,6.28 °C,3.82 °C,0.38 °C,0.47 °C,0.33 °C,1.66 °C,0.22 °C,0.49 °C,0.2 °C
CCn1nc(C2CCN(C(=O)CCO)CC2)nc1-c1cnc(N)c(-c2nnc(C(C)(C)C)o2)n1,3.05 °C,0.25 °C,0.43 °C,4.97 °C,0.52 °C,0.05 °C,0.89 °C,4.72 °C,2.09 °C,0.3 °C,0.47 °C,8.76 °C,1.95 °C,0.66 °C,0.58 °C,0.43 °C,5.59 °C,0.93 °C,0.86 °C,0.4 °C
Cc1cc(NC(=O)c2cccc(NC(=O)/C=C/CN(C)C)c2)ccc1Nc1nccc(-c2cccnc2)n1,3.5 °C,0.3 °C,1.05 °C,2.05 °C,0.81 °C,1.19 °C,1.1 °C,1.79 °C,1.17 °C,0.83 °C,7.66 °C,2.7 °C,1.96 °C,1.08 °C,0.57 °C,0.56 °C,2.18 °C,1.05 °C,1.56 °C,-0.14 °C
NC(=O)c1ccc2nc(-c3ccc(Oc4ccc(Cl)cc4)cc3)[nH]c2c1 [Chk2 Inhibitor II (BML-277)],-1.27 °C,-0.11 °C,0.47 °C,0.95 °C,0.3 °C,0.23 °C,0.22 °C,0.43 °C,0.19 °C,-0.49 °C,-0.02 °C,3.29 °C,2.79 °C,0.29 °C,-0.18 °C,0.06 °C,0.28 °C,0.74 °C,-0.16 °C,-0.75 °C
COc1ccc(Cl)cc1NC(=O)Nc1cc(C)nc2ccccc12,0.37 °C,0.12 °C,0.38 °C,0.21 °C,0.52 °C,0.68 °C,0.32 °C,0.93 °C,0.32 °C,0.36 °C,0.07 °C,0.02 °C,0.17 °C,0.38 °C,0.46 °C,0.5 °C,0.31 °C,0.69 °C,0.61 °C,0.62 °C
O=C1c2ccc(Nc3ccc(F)cc3F)cc2CCc2ccc(OC[C@H](O)CO)cc21 [Skepinone-L],0.45 °C,-0.21 °C,-0.01 °C,-0.61 °C,0.11 °C,0.06 °C,-0.16 °C,1.82 °C,1.25 °C,0.53 °C,-0.62 °C,1.02 °C,-0.73 °C,0.27 °C,0.6 °C,0.4 °C,-0.23 °C,0.53 °C,0.41 °C,-0.05 °C
Cc1nc(NC(=O)N2CCC[C@H]2C(N)=O)sc1-c1ccnc(C(C)(C)C(F)(F)F)c1 [Alpelisib (BYL719)],-0.52 °C,0.02 °C,0.28 °C,0.2 °C,0.55 °C,0.38 °C,0.21 °C,1.56 °C,0.94 °C,0.49 °C,-0.02 °C,7.19 °C,-1.37 °C,0.17 °C,0.38 °C,0.29 °C,0.44 °C,0.57 °C,1.48 °C,0.13 °C
CS(=O)(=O)c1ccc(-c2cnc(N)c(C(=O)Nc3ccccc3)n2)cc1,4.49 °C,0.26 °C,0.2 °C,0.62 °C,0.7 °C,0.18 °C,0.94 °C,3.32 °C,1.11 °C,0.38 °C,0.45 °C,8.7 °C,-1.5 °C,0.25 °C,0.57 °C,0.1 °C,2.51 °C,0.37 °C,0.82 °C,0.7 °C
C[C@@H]1CCN(C(=O)CC#N)C[C@@H]1N(C)c1ncnc2[nH]ccc12,0.35 °C and 0.85 °C,0.3 °C and 0.25 °C,0.21 °C and 0.74 °C,0.19 °C and 0.26 °C,0.12 °C and 0.5 °C,0.32 °C and 0.68 °C,0.11 °C and 0.63 °C,0.38 °C and 0.48 °C,0.3 °C and 0.6 °C,-0.01 °C and 0.47 °C,-0.1 °C and 0.49 °C,2.97 °C and 3.63 °C,-1.07 °C and 0.7 °C,0.03 °C and 0.86 °C,0.42 °C and 0.38 °C,0.33 °C and 0.16 °C,0.7 °C and 0.62 °C,0.46 °C and 1.08 °C,0.55 °C and 1.39 °C,0.32 °C and -0.21 °C
CCCCCCCCc1ccc(CCC(N)(CO)CO)cc1 [Fingolimod (FTY720) HCl],-0.8 °C,-0.96 °C,-0.79 °C,-1.7 °C,-0.42 °C,-0.24 °C,-1.68 °C,-0.12 °C,0.32 °C,0.19 °C,-0.4 °C,1.83 °C,-4.01 °C,-0.43 °C,-0.07 °C,-1.13 °C,-1.94 °C,0.07 °C,0.28 °C,-1.48 °C
C[C@H](CN(C)C)Oc1nc(Nc2cc3cccc(Cl)c3cn2)cnc1C#N,2.56 °C,0.35 °C,0.34 °C,1.56 °C,0.61 °C,0.13 °C,1.33 °C,1.48 °C,1.13 °C,0.28 °C,-0.04 °C,5.49 °C,3.41 °C,0.32 °C,0.46 °C,0.43 °C,1.98 °C,0.49 °C,0.8 °C,0.34 °C
CCOc1ccn(-c2ccc(F)cc2)c(=O)c1C(=O)Nc1ccc(Oc2ccnc(N)c2Cl)c(F)c1,1.27 °C,0.13 °C,0.16 °C,0.96 °C,0.05 °C,0.3 °C,0.47 °C,1.17 °C,1.53 °C,2.01 °C,0.68 °C,11.6 °C,1.29 °C,0.56 °C,0.42 °C,1.2 °C,4.26 °C,0.43 °C,0.64 °C,0.01 °C
CCNc1nc(Nc2cc(F)c(C(=O)N3CCOCC3)cc2OC)ncc1C(F)(F)F,1.06 °C,0.23 °C,0.41 °C,0.25 °C,0.28 °C,0.95 °C,0.82 °C,1.17 °C,1.15 °C,0.43 °C,0 °C,3.03 °C,1.21 °C,0.71 °C,0.46 °C,0.26 °C,0.76 °C,0.28 °C,0.96 °C,-0.16 °C
